Compound activity deposited in PubChem BioAssay by Paczesny and Yang Labs, IUPUI and University of Michigan.
Only a selection was taken, and hits are over-represented in it overall.
ST2 IL33 inh – blocks human ST2 binding to IL-33; 78,000 tested, 2.3% active; AID 1259354; inhibition, % for hits at 17 µM; AlphaLISA ST2-Fc/biotin-IL-33 interaction, 1 h; in the data active = inhibition above about 30%
Target sequence (Q01638 whole entry, looked up): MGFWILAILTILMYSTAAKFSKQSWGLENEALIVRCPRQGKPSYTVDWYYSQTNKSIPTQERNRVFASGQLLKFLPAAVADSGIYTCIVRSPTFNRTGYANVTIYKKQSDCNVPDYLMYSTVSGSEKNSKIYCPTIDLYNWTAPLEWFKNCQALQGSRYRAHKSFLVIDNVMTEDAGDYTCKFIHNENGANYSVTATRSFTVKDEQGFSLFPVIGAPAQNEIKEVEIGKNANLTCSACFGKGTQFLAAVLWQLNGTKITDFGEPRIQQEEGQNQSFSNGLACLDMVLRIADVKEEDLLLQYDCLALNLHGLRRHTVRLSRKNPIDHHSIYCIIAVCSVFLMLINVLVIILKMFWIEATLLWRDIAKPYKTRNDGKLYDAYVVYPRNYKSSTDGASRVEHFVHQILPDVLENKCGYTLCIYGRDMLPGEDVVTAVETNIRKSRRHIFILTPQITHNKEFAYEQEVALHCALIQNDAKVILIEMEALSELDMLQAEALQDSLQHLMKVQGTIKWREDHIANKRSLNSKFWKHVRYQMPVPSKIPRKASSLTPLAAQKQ
Active calls of the source: *; i = inactive; ! = not confirmed by another sample.

SMILES | ST2 IL33 inh
CCCn1cnc2c1CN(C(=O)CCC(=O)O)[C@H](C(=O)OC)C2 | i
COc1ccc(OC)c(S(=O)(=O)Nc2cccc(Cl)c2)c1 | i
CCC(CC)C(=O)NC1CCCCCC1 | i
Cc1ccc(/C=C2\C(=O)Nc3ccc(Br)cc32)o1 | 30%*
O=c1c2oc3ccccc3c2ncn1Cc1cccnc1 | i
O=C(O)Cc1c[nH]c2ccc(O)cc12 | 41%*!
O=C(c1ccccc1)N1CCCCC1 | i
Cc1nn(C(=O)c2cccnc2)c(C)c1Sc1ccc(Br)cc1 | i
COc1ccccc1CN1CCSCC1 | i
CN(C)c1nc2c(c(=O)[nH]1)CCN(C(=O)[C@H]1CCCN1)C2 | i
Cc1ccc(C)c(CN2CCN(Cc3ccc(C)o3)C(CCO)C2)c1 (stereo not drawn) | i
Clc1ccccc1-c1nc(-c2ccccc2)no1 | i
COc1cc(Br)cc(/C=C2\Sc3ccccc3C2=O)c1O | 60%*
Cc1cccc(Nc2nc(C)[nH]c2[N+](=O)[O-])c1 | i
COc1cccc(NC2=NC3CS(=O)(=O)CC3S2)c1 (stereo not drawn) | i
NC(=O)c1ccccc1NC(=O)c1cccc(C(=O)Nc2ccccc2C(N)=O)c1 | 30%*
COc1ccc(CNS(=O)(=O)c2ccc3c(c2)CCN3C(=O)C2CC2)cc1 | i
Cn1c(=O)c2c(nc(OCCc3ccccc3)n2Cc2ccccc2F)n(C)c1=O | 30%*
CC(C)CN(Cc1ccsc1)C(=O)c1ccc2c(c1)ncn2CCO | i
O=C(Nc1nnc(SCc2ccccc2F)s1)c1ccc(Cl)cc1Cl | i
CCOC(=O)C1Nc2c(ccc(C(=O)O)c2C)C2C=CCC12 (stereo not drawn) | i
O=[N+]([O-])c1cccc2ccc(Nc3ccccn3)nc12 | 31%*
CCCCn1ncc(C)c1NC(=O)[C@H]1CCCO1 | i
Cc1nc(C)c(CC(=O)N(C)C2Cc3ccccc3C2)c(=O)[nH]1 | i
O=c1/c(=C/c2ccc(OCc3ccccc3)cc2)sc2ncnn12 | i
SMILES | ST2 IL33 inh
COc1ccccc1OCCCOc1ccc(/C=C2/C(=N)N3C=CSC3=NC2=O)cc1OC | 34%*
O=C(CSc1nc2ccccc2s1)Nc1ccccc1 | i
Cc1ccc(S(=O)(=O)c2ccc(-c3ccc([N+](=O)[O-])cc3)cc2)cc1 | 31%*
O=C(Nc1cccc(N2CCC(NCc3ccccc3OC(F)(F)F)CC2)c1)c1ccncc1 | i
COc1ccc2nc3oc(C(=O)N4CCCC(C)C4)cc3cc2c1 (stereo not drawn) | i
O=C(NCc1cccs1)c1cc(=O)[nH]c2ccc(S(=O)(=O)N3CCCCC3)cc12 | i
Oc1oc(-c2ccc(Cl)cc2)nc1C=Nc1ccc(Br)cc1 | i
CC1=NC(c2ccccc2)(c2ccccc2)c2ccccc2N1 | i
Cc1c(-c2nc3ccccc3c(=O)o2)cccc1[N+](=O)[O-] | 30%*
Cc1ccc(N=c2oc3ccc(Br)cc3cc2C(N)=O)cc1 | i
O=C1Nc2ccccc2C(O)(C(=O)NC2CCCCCCC2)N1c1ccccc1 (stereo not drawn) | i
Cc1ccc(-c2ccc(CCC(=O)O)[nH]2)cc1 | 35%*
O=[N+]([O-])c1ccc(N2CCN(S(=O)(=O)Cc3ccccc3)CC2)cc1NCc1cccnc1 | i
O=C(CN1CCN(Cc2ccc(F)cc2Cl)C1=O)NC1CCCCCCC1 | i
O=[N+]([O-])c1cc(C=Nc2ccccc2I)ccc1Br | 35%*
CCOc1ccc2c3c(c(=O)oc2c1)CCC3 | i
COCCNC(=O)[C@@H](C)[C@@H]1CC[C@@]2(C)CC[C@H](NC(=O)c3ccccc3)[C@@H](C)[C@@H]2[C@H]1O | i
CC(C)Cn1cc(C(=O)NC(C)C)c2c3ccccc3n(C)c2c1=O | i
CC(C)(C)CC(=O)Nc1ccc(Nc2ccccc2)cc1 | 33%*
Clc1ccc(-c2nnc([C@H]3CCN(Cc4cccnc4)C3)o2)cc1 | i
CCN(C)c1ccc(/C=C2/C(=O)N(c3ccc(Cl)c(Cl)c3)N=C2C)cc1 | 30%*
Cc1ccsc1-c1nccn1CCCn1ccnc1 | i
CCOc1ccc(/C=C2\N=C(c3ccccc3OC)OC2=O)cc1OCC | 34%*
COc1ccc(/C=C2\C(=O)N(c3ccc(Cl)c(C(=O)O)c3)N=C2C)cc1OC | i
CCN(C)c1ccc(/C=C2/C(=O)NN(c3cccc(Br)c3)C2=O)cc1 | 39%*
SMILES | ST2 IL33 inh
CCOc1ccc(CN2CCN(Cc3ccc4c(c3)OCO4)CC2)cc1 | i
N#Cc1c(-c2ccccc2)cc(N2CCOCC2)n2c1nc1ccccc12 | i
O=C(c1cc([N+](=O)[O-])ccc1N1CCOCC1)N1CCOCC1 | i
O=C(Nc1ccccc1O)c1ccc([N+](=O)[O-])cc1 | i
COc1ccc(S(=O)(=O)N2CCCC2)cc1 | i
CCCCC1(C)OC(=O)C(=Cc2ccc(OC)c(I)c2)C(=O)O1 (stereo not drawn) | i
Cc1cc(C)n(CCCC(=O)N2CCNCC2C(=O)N2CCOCC2)n1 (stereo not drawn) | i
CCOC(=O)c1c(NC(=O)c2cccc(Br)c2)sc(C(C)=O)c1C | i
Cc1cc2c(NCc3ccc(Cl)cc3)ncnc2s1 | i
O=C(CS(=O)(=O)c1c[nH]c2ccccc12)Nc1ccccc1 | i
O=C1CCCC2=C1C(c1ccc(F)cc1)n1nc(SCc3ccccc3)nc1N2 (stereo not drawn) | i
CCCC(=O)Nc1ccc(Nc2nc(C)cc(Nc3ccccc3)n2)cc1 | 31%*
CC(C)C1CN(C(=O)c2scc3c2OCCO3)CCC(=O)N1CC1CC1 (stereo not drawn) | i
COc1ccc(OC)c(-n2c(=O)[nH]c3cc(C(=O)O)ccc3c2=O)c1 | i
CN1CCN(CCCCOc2cccc(Br)c2)CC1 | i
CN(CCCC(=O)O)c1nc(-c2cccc([N+](=O)[O-])c2)cs1 | i
CN(c1ncccc1C(=O)N1C[C@H](N(C)C)C[C@H]1CO)C1CCCCC1 | i
COc1ccccc1/C=C/C1=NC(=C\c2ccc(Cl)cc2Cl)/C(=O)O1 | i
O=C(COc1ccc(F)cc1)Nc1c(C(=O)Nc2ccccc2F)oc2ccccc12 | i
COC1CCN(c2ccc(-c3nc(CCCc4ccccc4)no3)cn2)CC1 | i
Cc1ccc(C(=O)n2nc(C)c(Sc3ccccc3)c2C)cc1 | i
NC(=O)c1ccc(NC(=O)CN(C2CCCCC2)S(=O)(=O)c2ccc(F)cc2)cc1 | i
COc1ccccc1NC1=CC(=O)CC(c2ccccc2)C1 (stereo not drawn) | i
CC1(C)CC(=O)C=C(C(=O)N2CCCC(CO)(CCOc3ccccc3)C2)O1 (stereo not drawn) | i
CN1CCC(N2C[C@H](O)C[C@H]2c2nc(Cc3ccc(F)cc3Cl)no2)CC1 | 31%*
SMILES | ST2 IL33 inh
Cc1ccccc1CCC1CCCN(C(=O)c2[nH]ncc2Cl)C1 (stereo not drawn) | i
CN(C)C(=O)c1ccc2c(c1)N(CC(=O)Nc1cccc(Cl)c1)C(=O)C1CCCCN21 (stereo not drawn) | i
CCOc1ccccc1N1CCN(Cc2ccc(OC)cc2OC)CC1 | i
COc1cccc(/C=C2/C(=O)NN(c3ccc(C)c(Cl)c3)C2=O)c1 | i
CCN(CC)c1ccc(C2C(C#N)=C(N)Oc3n[nH]c(C)c32)cc1 (stereo not drawn) | i
COCCN(Cc1cccs1)C(=O)C1CCCN1C(=O)C1CCCCC1 (stereo not drawn) | i
